Screening data: PubChem, National Center for Advancing Translational Sciences (NCATS)
Only some compounds are listed: those with a hit (about 2.4% of all), similar ones and a draw of the others.
POLK inh = blocks human DNA polymerase kappa activity | purified Pol kappa, fluorescent DNA synthesis assay, 10 min | Potency, µM (titrated, usually from 107 µM), usual class: inhibitors | actives 0.53% (n = 400,000) | AID 588579
Target sequence (Q9UBT6 whole entry, looked up): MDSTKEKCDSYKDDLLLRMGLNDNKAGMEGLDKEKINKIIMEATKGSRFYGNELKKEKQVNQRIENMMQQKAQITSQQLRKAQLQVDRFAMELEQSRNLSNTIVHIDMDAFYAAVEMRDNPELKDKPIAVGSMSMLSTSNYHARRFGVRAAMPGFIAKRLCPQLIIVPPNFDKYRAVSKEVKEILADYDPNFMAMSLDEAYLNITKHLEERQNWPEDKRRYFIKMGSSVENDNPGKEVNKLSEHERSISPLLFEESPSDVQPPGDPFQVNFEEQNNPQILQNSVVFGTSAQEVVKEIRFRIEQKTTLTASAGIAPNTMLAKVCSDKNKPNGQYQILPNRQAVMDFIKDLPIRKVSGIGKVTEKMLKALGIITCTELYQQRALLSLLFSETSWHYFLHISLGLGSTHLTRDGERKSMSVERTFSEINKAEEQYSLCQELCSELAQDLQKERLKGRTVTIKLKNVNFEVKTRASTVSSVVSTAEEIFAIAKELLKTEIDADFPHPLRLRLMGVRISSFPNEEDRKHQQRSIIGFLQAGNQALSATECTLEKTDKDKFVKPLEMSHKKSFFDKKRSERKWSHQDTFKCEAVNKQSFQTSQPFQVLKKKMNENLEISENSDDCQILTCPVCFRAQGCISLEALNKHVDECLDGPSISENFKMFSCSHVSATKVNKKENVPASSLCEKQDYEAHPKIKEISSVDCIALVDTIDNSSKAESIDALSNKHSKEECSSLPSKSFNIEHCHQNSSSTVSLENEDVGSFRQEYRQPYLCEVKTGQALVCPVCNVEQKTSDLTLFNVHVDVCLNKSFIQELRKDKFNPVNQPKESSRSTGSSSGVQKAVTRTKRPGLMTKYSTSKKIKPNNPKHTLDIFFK
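Inhibition of 10 nM Pol kappa is measured by a fluorescent read-out at 0 and 10 min following addition of 50 nM substrate (final), with a 15-min room-temperature compound preincubation.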
FEN1 inh = inhibitors of human flap endonuclease 1; Potency, µM (top dose mostly 114 µM), hits mostly inhibitors; Recombinant FEN1 flap cleavage, fluorescence, 15 min; actives 0.35% (n = 390,000); further: nearly all actives have a fitted effect of over 65% in size
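Recombinant FEN1 (10 nM) was preincubated with pin-transferred compounds for 15 min at room temperature, then flap DNA substrate (50 nM final) was added. Plates were read at 0 and 15 min, and normalized concentration–response data were fitted to a four-parameter Hill equation.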
POLI inh = blocks human DNA polymerase iota activity; Q9UNA4; Pol iota fluorescent replication assay, 10 min; Potency, µM (series often up to 115 µM), usual class: inhibitors; actives 1% (n = 390,000); AID 588590
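Pol iota at 10 nM preincubated 15 min with compounds at room temperature; reaction started with fluorescent substrate, 50 nM final. Fluorescence read kinetically at 0 and 10 min; buffer-only wells as negative control.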
Pol beta inh = DNA polymerase beta (human) inhibition; P06746; Pol beta primer extension/strand displacement, fluorescence kinetic; Potency, µM (titrated, usually from 114 µM), usual class: inhibitors; actives 1.3% (n = 340,000)
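Pol beta (10 nM) was preincubated with compound for 15 min at room temperature. The reaction was then started with 50 nM substrate and read immediately and after a further 10 min at room temperature.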
WRN helicase inh = blocks human WRN helicase | actives 0.46% (n = 360,000) | Q14191 | Potency, µM (titrated, usually from 114 µM), actives largely listed as inhibitors | AID 651768 | WRN helicase unwinding, fluorescent forked duplex, kinetic; further: nearly all actives have a fitted effect of over 55% in size
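Kinetic fluorescence helicase assay: unwinding of a quenched forked DNA duplex (100 nM final) with 2 mM ATP final raises red fluorescence (525/598 nm). Compounds sat 15 min at room temperature with 20 nM WRN beforehand.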
Pol eta inh = inhibitors of human DNA polymerase eta. Q9Y253. recombinant Pol eta, fluorescent DNA replication assay. Potency, µM (doses to about 114 µM), actives largely listed as inhibitors. actives 1.2% (n = 390,000). AID 588591
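Pol eta at 10 nM preincubated with compounds 15 min at room temperature; reaction started with fluorescent substrate (50 nM final) and read kinetically at 0 and 10 min.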
Numbers stand for hits; – = inactive; ? = inconclusive; · = not tested or not shown; [ ] = another dose, or the depositor's remark. The call rests on the fitted dose curve; in most records, active means well fitted curve in the direction sought with a large enough effect; inconclusive means small, poorly fitted or top-dose-only effect, or another doubt; inactive means no such curve, though single readings can be large; an effect the other way counts as inactive or inconclusive.

SMILES	POLK inh	FEN1 inh	POLI inh	Pol beta inh	WRN helicase inh	Pol eta inh
Cc1[nH]n(-c2ccccc2)c(=O)c1C(c1ccc(O)c([N+](=O)[O-])c1)c1c(C)[nH]n(-c2ccccc2)c1=O	–	?	?	·	?	28µM
CC(C)C[C@H](NC(=O)[C@H](CCCCN)NC(=O)[C@H](CCCNC(=N)N)NC(=O)[C@H](C)NC(=O)[C@H](CO)NC(=O)[C@H](CCCCN)NC(=O)[C@H](CCCNC(=N)N)NC(=O)[C@H](C)NC(=O)CNC(=O)[C@@H](NC(=O)[C@H](Cc1ccccc1)NC(=O)CNC(=O)CNC(=O)[C@@H](N)Cc1ccccc1)[C@@H](C)O)C(=O)N[C@@H](C)C(=O)N[C@@H](CC(N)=O)C(=O)N[C@@H](CCC(N)=O)C(=O)O	–	·	·	·	·	·
COCCNC(=O)C1Nc2ccc(C(F)(F)F)cc2C2C=CCC12 (stereo not drawn)	–	–	?	·	–	–
Cn1nnnc1SCC(=O)Nc1nc2c(s1)CCCC2	–	–	–	–	–	–
O=C(Cc1ccc(S(=O)(=O)N2CCOCC2)s1)Nc1ccc2c(c1)CCC2	–	–	–	–	–	?
CCOC(=O)Cc1cc(=O)n(-c2nc3ccccc3s2)[nH]1	79µM	–	89µM	45µM	–	?
O=C(Cc1coc2cc3c(cc12)CCC3)OCc1cc(=O)n2c(n1)sc1ccccc12	89µM	–	?	10µM	–	10µM
CCOC1CCCC(n2cnc3c(=S)nc[nH]c32)O1 (stereo not drawn)	–	–	?	·	–[11.6 µM]	18µM
CCCCCCC/C=C\CCCCCCCCC(=O)O	?	·	28µM	?	·	?
C=C1C(=O)C23C(O)C1CCC2C12CCCC(C)(COC(C)=O)C1C(O)C3(O)OC2 (stereo not drawn)	–	–	–	·	18µM	–
CSC1=N/C(=C\c2ccc(Br)o2)C(=O)S1	32µM	–	7.1µM	40µM	?	8.9µM
C=C1C(=O)OC2C1CCC(C)=C1C(=O)C3OC3(C)C12 (stereo not drawn)	–	–	?	·	–	89µM
COc1ccc(-c2cc3nc4ccccc4n3c(N)c2C#N)cc1	–	–	–	3.98µM	–	–
COc1cc2nc(N3CCOCC3)nc(NC3CC3)c2cc1OC	–	–	–	·	·	·
O=C(N/N=C/c1ccco1)C1CC1	–	–	–	–	–	–
Cc1c(Br)cc(C(=O)NCc2ccco2)c(C)c1C	–	–	?	22.4µM	–	?
CC[N+](CC)(CC)c1ccc(/C=C/c2ccc3ccccc3n2)cc1	45µM	40µM	–	·	·	·
CCOc1ccc(OCC)c(NS(=O)(=O)c2c(C(=O)N3CCCCCC3)c(C)n(C)c2C)c1	–	–	–	–	·	–
CCN(CC)c1ccc(/C=C/c2ccc3ccccc3n2)cc1	39.8µM	44.7µM	?	·	·	·
COc1cc(NS(=O)(=O)c2ccc(NC(=O)COc3ccc(Cl)cc3Cl)cc2)nc(OC)n1	–	–	?	?	·	–
Cc1ccccc1N=Nc1ccc(O)c2ncccc12	–	–	–	–	–	–
O=C(CSc1ccccc1)Nc1nnc(COc2ccc(Cl)cc2)s1	–	–	–	20µM	?	?
CCCOc1ccc(Oc2nc(NC)nc(N3CCOCC3)n2)nn1	–	–	–	–	·	–
CCOC(=O)c1ccc2c(c1)C1C=CCC1C(C(=O)O)N2 (stereo not drawn)	·	·	·	4µM	·	·
C=CCn1c(COc2cccc(C)c2)nnc1SCC(=O)c1c(N)n(C)c(=O)n(C)c1=O	–	–	–	·	–	–
SMILES	POLK inh	FEN1 inh	POLI inh	Pol beta inh	WRN helicase inh	Pol eta inh
Cc1ccc(NC(=O)COC(=O)c2ccc3c(c2)NC(=O)C2CCCN32)cc1 (stereo not drawn)	–	–	7.94µM	–	–	–
O=C(CCCN1C(=O)c2ccccc2C1=O)Nc1sc2c(c1C(=O)NCc1ccco1)CCC2	–	–	?	20µM	–	–
COc1ccc(CCNc2ncnc3nc[nH]c23)cc1	–	–	–	·	·	·
O=C(COc1ccccc1C(=O)Nc1ccccc1)Nc1cccc([N+](=O)[O-])c1	–	–	–	·	·	·
O=C(O)c1ccc(CNc2ncnc3nc[nH]c23)cc1	–	–	–	·	·	·
O=C(OCc1cc(=O)n2nc(-c3cccs3)sc2n1)c1cccc(Cl)c1	–	–	?	40µM	·	–
O=c1cc(CSc2nnnn2-c2ccccc2)nc(Nc2ccc(F)cc2)[nH]1	?	–	45µM	45µM	–	?
CCOC(=O)c1cc(-c2ccc(OC)cc2)n(CCC(=O)Nc2cccc(C(C)=O)c2)c1C	–	–	–	–	·	–
COCCCNC(=O)c1ccc(-c2nc(CS(=O)(=O)c3ccc(C)cc3)c(C)o2)cc1	–	–	–	–	·	–
COC(=O)c1ccc(Cn2c(O)c(N=NC(N)=S)c3ccccc32)o1	?	–	32µM	?	–[11.6 µM]	50µM
CCn1c(=O)cc(OCC(=O)NCc2ccc(C)o2)c2ccccc21	–	–	–	–	–	–
CN1/C(=C/c2cccc[n+]2C)Sc2ccccc21	–	45µM	?	32µM	–[11.6 µM]	–
CCn1c(SCC(=O)Nc2ccc(-c3nc4ccc(C)cc4s3)cc2)nnc1-c1ccccc1	·	·	·	7.94µM	·	·
COc1ccc(C(=O)OCc2cc(=O)oc3cc(C)ccc23)cc1S(=O)(=O)N1CCOCC1	·	·	·	·	–	–
O=C(CCN1C(=O)c2ccccc2C1=O)NCc1ccco1	–	–	50µM	–	–	?
COc1cc(S(=O)(=O)NCCc2c(C)[nH]c3ccccc23)c(C)cc1C	–	–	?	–	·	–
COc1cc(/C=N/NC(=O)COc2ccc(-n3cnnn3)cc2)ccc1OCC(N)=O	?	–	?	16µM	–	–
O=C(c1ccncc1)N1C2C=CC(C2)C1(C(F)(F)F)C(F)(F)F (stereo not drawn)	·	·	·	–	·	·
O=C(CSc1nnc(-c2ccncc2)n1-c1ccc(F)cc1)NC(=O)NCc1ccco1	?	–	20µM	28µM	?	79µM
O=S(=O)(/N=S1\CC=CCN1S(=O)(=O)c1ccccc1)c1ccccc1 (stereo not drawn)	–	?	28µM	·	8.9µM	–
